Bioassay records (PubChem BioAssay)
FMDV antiviral = antivirals against foot and mouth disease virus; FMDV antiviral cell-based qHTS; Potency, µM (highest dose often 57.9 µM), most hits filed as inhibitors; 410,000 compounds, 1.2% hits; calls by dose curve; tested in HEK293T cells; further: read-out not given here; nearly all actives have a fitted effect of over 45% in size
MARV entry inh = inhibitors of Marburg virus binding or cell entry. Marburg virus pseudotyped entry inhibition, cell reporter. 300,000 compounds, 1.8% hits. Potency, µM (titrated, usually from 37.8 µM), hits mostly inhibitors; calls by dose curve; tested in HEK293 cells
Lassa entry inh = blocks Lassa virus binding to or entry into cells; Lassa virus pseudotype entry inhibition, cell reporter; Potency, µM (series often up to 37.9 µM), hits mostly inhibitors; 300,000 compounds, 1.2% hits; AID 540256; calls by dose curve; tested in HEK293 cells; further: nearly all actives have a fitted effect of over 50% in size
VACV Venus inh = inhibitors of vaccinia virus (Venus reporter). Vaccinia virus Venus reporter expression, fluorescence. 330,000 compounds, 0.46% hits. AID 720580. Potency, µM (top dose mostly 36.5 µM), actives largely listed as inhibitors; calls by dose curve; tested in A549 cells; further: nearly all actives have a fitted effect of over 30% in size
VACV mCherry inh = vaccinia inhibition (mCherry reporter) | Potency, µM (titrated, usually from 36.5 µM), usual class: inhibitors | Vaccinia virus mCherry reporter infection, fluorescence | 310,000 compounds, 0.63% hits | AID 720579; calls by dose curve; tested in A549 cells; further: nearly all actives have a fitted effect of over 35% in size
HCMV antiviral = inhibitors of human cytomegalovirus; 410,000 compounds, 4.5% hits; HFF cells, HCMV-luciferase reporter, 72 h; active compounds read low; activity change, negative = inhibition, % at 57.5 µM; in the data active means activity change below about -60%; inconclusive means no clear call, values can overlap the other calls; inactive means above about -39%
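After 16 h attachment at 37C, HFF cells received test compound and HCMV-luciferase (1 PFU/cell); reporter luminescence read 72 h later, data normalized against buffer-only and known inhibitor Salinomycin.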
A number is an active result; n = inactive; u = inconclusive; x = no result shown; [ ] = remark or other dose. Hits are enriched below; roughly 6.5% of the tested compounds scored in any of these assays.

SMILES	FMDV antiviral	MARV entry inh	Lassa entry inh	VACV Venus inh	VACV mCherry inh	HCMV antiviral
CNc1nc2cnc(Nc3ccc(F)cc3)cc2n1-c1cccc(C(F)(F)F)c1	x	x	x	x	x	n
O=C(CCCOc1ccccc1)Nc1nc2ccccc2[nH]1	n	u	n	n	n	n
CCCCCn1c(CCCNC(=O)c2cccc(C)c2)nc2ccccc21	u	n	u	u	n	-85
COC(=O)C(O)(c1ccccc1)C(Nc1ccc(OC)cc1)c1ccc(Br)cc1 (centres undefined)	x	x	x	x	x	n
COc1cc2nc(N3CCN(C(=O)OCc4ccccc4)C(C(=O)NC(C)(C)C)C3)nc(N)c2cc1OC (centres undefined)	x	11.2µM	u	x	x	x
CCOC(=O)C1=C(C)N=c2s/c(=C\c3ccc(O)c([N+](=O)[O-])c3)c(=O)n2C1c1ccccc1OC (centres undefined)	u	n	n	n	n	u
Cc1cccc(C(=O)NCc2nc(-c3cccc(NC(=O)C4CCCN(C)C4)c3)oc2C)n1 (centres undefined)	n	x	x	n	n	x
CC(NCC(O)COc1ccc2ccccc2c1)c1ccccc1 (centres undefined)	n	u	n	n	u	-84
COc1ccc(OC)c(C(c2nnnn2Cc2ccccc2)N2CCC(C(N)=O)CC2)c1 (centres undefined)	n	n	n	n	x	n
Cc1nnnn1-c1ccc(CC(=O)O)cc1	n	n	n	n	n	n
Cc1ccc(Cl)cc1N1CCN(C(=O)COCc2cc(-c3ccc4c(c3)OCO4)on2)CC1	n	x	n	n	n	n
N#C[C@H](C(=O)NC1CC1)c1nc2ccccc2nc1N1CCN(C/C=C\c2ccccc2)CC1	x	n	x	x	x	x
CN(C)c1ccc(/C=C/c2cc(Cl)nc3ccccc23)cc1	x	x	x	n	n	x
CCN1CCCC1CNC(=O)c1cnn(-c2nccc(-c3ccccc3F)n2)c1C (centres undefined)	n	x	x	n	n	x
CCCCN(C=O)c1c(CC)nc2c(OCc3ccc(Cl)cc3Cl)cccn12	u	x	x	n	n	n
O=C(Nc1cccc2cccnc12)c1csc([C@@H]2O[C@H](CO)[C@H](O)[C@H](O)[C@H]2O)n1	n	x	x	n	n	-99.3
CC(=O)Nc1ccc(-n2c(C)ccc2C)cc1	n	x	x	x	x	n
COc1cc2nc(N3CCN(C(=O)C4COc5ccccc5O4)CC3)nc(N)c2cc1OC (centres undefined)	n	11.6µM	u	n	n	n
O=[N+]([O-])c1ccc(N2CCc3ccccc3C2)cc1	n	x	x	x	x	-102
Oc1c(CN2CCCCC2)cc(COCc2ccccc2)c2cccnc12	n	u	2.24µM	u	2.51µM	-96.3
C[C@]12c3[nH]c4cc(-c5ccco5)ccc4c3CCN1C(=O)[C@@H](CC(=O)NCc1ccco1)C[C@@H]2C(=O)N1CCCCC1	n	x	x	u	n	n
O=C(c1ccco1)N1CCN(c2ccc([N+](=O)[O-])cn2)CC1	n	x	x	x	x	n
COc1cc(/C=C/c2cc(C(F)(F)F)[nH]c(=O)n2)cc(OC)c1OC	u	u	u	u	u	-97
COc1ccc(OCc2ccc(-c3nc(C#N)c(N4CCN(C)CC4)o3)o2)cc1	n	n	u	n	n	n
CCOC(=O)c1ccc(N2C(=O)c3n[nH]c(-c4cccs4)c3C2c2ccc(C(C)C)cc2)cc1 (centres undefined)	u	u	n	n	n	-106
SMILES	FMDV antiviral	MARV entry inh	Lassa entry inh	VACV Venus inh	VACV mCherry inh	HCMV antiviral
C=CCn1c(SCC(=O)c2cccs2)nnc1-c1cccc(OC)c1	x	n	n	n	n	n
CC1(C)Cc2cccc(OCC(=O)Nc3ccccc3F)c2O1	n	x	x	x	x	n
Cc1cc(Br)ccc1NC(=O)c1sc2ncnc(N3CCN(c4ccccn4)CC3)c2c1C	n	u	u	n	n	n
COc1ccc(NC(=S)NC2CCCCC2)cn1	n	n	n	n	n	-87
CCCn1cnc2c(SCc3ccccc3Cl)nc(N)nc21	n	7.08µM	11.2µM	n	n	u
OCCOc1cccc(CN2CCC(CO)(CCOc3ccccc3)CC2)c1	n	x	x	x	x	n
Nc1nc(Cl)cc(N2CCC(c3cc(-c4ccc(Cl)cc4Cl)n[nH]3)CC2)n1	u	u	u	x	x	-100
Cc1nc2ccccc2c(=O)n1-c1cc(F)ccc1F	n	u	n	n	n	n
N=C1S/C(=C\c2ccco2)C(=O)N1c1nccs1	n	x	x	n	u	-115
O=C(/C(=C/c1ccc(Cl)cc1)c1nc2ccccc2[nH]1)c1ccccc1	u	u	4.11µM	u	u	-95.7
CCCOc1ccc(C(F)(F)F)cc1NS(=O)(=O)c1ccc(Cl)nc1	n	n	n	u	11µM	n
CCc1cc(SC#N)cc(C)c1NC(=O)CCl	n	u	u	u	u	-96.1
COc1ccc(NC(=O)/C(Cl)=C(/Cl)S(=O)Cc2ccccc2Cl)cn1 (centres undefined)	3.2µM	u	u	2.8µM	2µM	x
CCN(CC)c1ccc2cc(-c3nnc(-c4ccccc4)o3)c(=O)oc2c1	n	u	n	n	n	n
COc1c(Cl)cc(Cl)cc1/C=N/NC(=O)c1nnn(-c2nonc2N)c1CN1CCC(C)CC1	n	n	n	n	n	n
Cc1cccn2c(=O)c3cc(C(=O)NCCN4CCOCC4)c(=N)n(CCCN4CCOCC4)c3nc12	n	7.9µM	u	n	n	n
O=[N+]([O-])/N=C1\NCCN1Cc1ccc(Cl)nc1	n	x	x	n	n	x
CCCC(=O)N1CCCC1(C)C(=O)Nc1cc(OC)c(OC)c(OC)c1 (centres undefined)	n	x	x	n	n	n
O=C(CSc1nnc(CNC(=O)c2c(F)cccc2Cl)o1)NC1CCCC1	n	n	u	n	n	n
Cc1ccc(S(=O)(=O)c2ccc([N+](=O)[O-])cn2)cc1	25µM	4µM	u	n	u	-95
Nc1nc(CCl)nc(N(c2ccccc2)c2ccccc2)n1	32µM	u	u	n	u	-98
Cc1ccc(-n2nnnc2Sc2nc([N+](=O)[O-])nn2C)c(C)c1	n	u	n	u	x	-70
CC(C)Oc1ccc(C(=O)NCC2Cc3cc(Cl)cc(-c4ncccn4)c3O2)cc1 (centres undefined)	n	x	x	n	n	x
COCCn1c(C)cc(C(=O)COC(=O)CNC(=O)c2ccccc2)c1C	25.1µM	n	n	n	n	n
N#CC1=C(N)Oc2cc(N)ccc2C1c1ccc(F)cc1 (centres undefined)	n	u	n	x	x	n
SMILES	FMDV antiviral	MARV entry inh	Lassa entry inh	VACV Venus inh	VACV mCherry inh	HCMV antiviral
CCOC(=O)c1sc(NNC(=O)c2ccc(C)cc2)nc1C	n	n	n	n[7.34 µM]	n[7.34 µM]	n
S=C(NCCCc1ccccc1)NCc1ccccc1	n	u	n	n	n	-83.1
N#CC1=C(SCC(=O)c2ccc(Br)cc2)NC2=C(C(=O)CCC2)C1c1ccco1 (centres undefined)	u	8.91µM	u	u	u	n
CCSc1nnc2c(n1)OC(c1sccc1C)N(C(C)=O)c1ccccc1-2 (centres undefined)	n	n	n	n	n	-60.1
CN1CCN(C(=O)c2ccc(N3CC4ON=C(c5c(F)cccc5Cl)C4C3)cc2)CC1 (centres undefined)	x	x	x	x	x	n
CNS(=O)(=O)c1cccc(C(=O)OCC(=O)c2cc(C)n(-c3ccc4c(c3)OCO4)c2C)c1	n	n	n	n	x	n
Cc1cc(C)cc(NC(=O)Nc2ccc3c(c2)N(C)C(=O)CS3)c1	u	x	x	n	n	n
